# A selection: hits, their analogues and other compounds. The true share with any hit is near 19%.
# DT40 TDP1 no CPT: qHTS for Inhibitors of human tyrosyl-DNA phosphodiesterase 1 (TDP1): qHTS in cells in absence of CPT; DT40 Tdp1-/- hTDP1 cells, no CPT, ATP luminescence, 48 h; Potency, µM (doses to about 46.2 µM), most hits filed as inhibitors; 420,000 compounds, 15% hits; AID 686978, 2013; note: nearly all actives have a fitted effect of over 55% in size
#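 DT40 Tdp1-/-;hTDP1 cells, no CPT (DMSO vehicle only), 400 cells/well; compounds pin-transferred; ≥48 hr, 37 °C; CellTiter-Glo 30 min RT dark, luminescence read.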
# TDP1 block: blocks human tyrosyl-DNA phosphodiesterase 1; recombinant TDP1, AlphaScreen DNA substrate cleavage; Potency, µM (titrated, usually from 130 µM), hits mostly inhibitors; 350,000 compounds, 0.28% hits; AID 485290; note: nearly all actives have a fitted effect of over 40% in size
#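 Recombinant human Tdp1 (E. coli-expressed, 1 nM final) preincubated with compounds 15 min at room temperature, then 5'-biotin/3'-phosphotyrosine-FITC DNA substrate (15 nM final) added for 5 min. AlphaScreen beads (10 ug/ml final) added 10 min; cleavage lowers signal.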
# Gal4-VP16 FLuc: Gal4-VP16 reporter inhibition counter-screen. Potency, µM (highest dose often 53.6 µM), actives largely listed as inhibitors. Drosophila S2 Gal4-VP16 UAS-luciferase, luminescence, 20 h. 310,000 compounds, 3.5% hits;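 note: Gal4-VP16 expression switched on by copper sulfate through the metallothionein promoter; nearly all actives have a fitted effect of over 50% in size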
# DT40 TDP1 CPT: growth inhibition of DT40 Tdp1-/-;hTDP1 cells with camptothecin (screen for TDP1 inhibitors); 420,000 compounds, 12% hits; AID 686979; chicken DT40 Tdp1-/-;hTDP1 cells + 20 nM CPT, ATP luminescence, 48 h; Potency, µM (highest dose often 46.2 µM), hits mostly inhibitors; note: nearly all actives have a fitted effect of over 55% in size
#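 Chicken DT40 Tdp1-/- cells complemented with human TDP1, 400 cells/well, exposed to compounds plus 20 nM camptothecin for at least 48 h at 37 C; viability read as ATP content by CellTiter-Glo luminescence.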
# RORg inh: ROR gamma (mouse) transcription inhibition. AID 2551. P51450. Potency, µM (highest dose often 53.6 µM), actives largely listed as inhibitors. 310,000 compounds, 5.4% hits. Drosophila S2 Gal4-RORgamma UAS-luciferase reporter, 20 h; note: nearly all actives have a fitted effect of over 60% in size
# Target sequence (P51450 whole entry, looked up, the tested form may be a part): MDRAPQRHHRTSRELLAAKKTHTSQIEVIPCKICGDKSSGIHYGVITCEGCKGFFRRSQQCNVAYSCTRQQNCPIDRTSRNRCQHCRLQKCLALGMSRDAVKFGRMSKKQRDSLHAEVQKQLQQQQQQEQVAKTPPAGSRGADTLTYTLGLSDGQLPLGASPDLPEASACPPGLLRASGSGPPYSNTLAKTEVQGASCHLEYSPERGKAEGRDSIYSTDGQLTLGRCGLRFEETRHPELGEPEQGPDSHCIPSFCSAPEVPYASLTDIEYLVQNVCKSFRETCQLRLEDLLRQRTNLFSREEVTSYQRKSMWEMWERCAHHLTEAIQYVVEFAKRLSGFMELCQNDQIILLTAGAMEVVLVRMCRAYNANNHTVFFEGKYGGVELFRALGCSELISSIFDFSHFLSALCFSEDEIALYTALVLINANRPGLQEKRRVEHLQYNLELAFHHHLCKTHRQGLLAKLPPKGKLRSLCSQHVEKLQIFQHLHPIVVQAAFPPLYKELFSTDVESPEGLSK
#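 Schneider cells (Drosophila), stable Gal4 DBD–ROR gamma + UAS-luc; 1 hr cmpd preincubation; Cu2+ induction 700 uM final; 20 hr ambient; luminescence.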
# A number is an active result; i = inactive; ? = inconclusive; nt = no result given; ! = not confirmed by another sample; [ ] = dose if it differs, or a comment. Calls come from the whole dose curve; as a rule, active = well fitted curve in the direction sought with a large enough effect; inconclusive = small, poorly fitted or top-dose-only effect, or another doubt; inactive = no such curve, though single readings can be large; an effect the other way counts as inactive or inconclusive.
SMILES,DT40 TDP1 no CPT,TDP1 block,Gal4-VP16 FLuc,DT40 TDP1 CPT,RORg inh
CC(C)c1ccc(CN2CCN(C(=O)CSc3nnnn3C3CC3)CC2)cc1,11.6µM,i,nt,?,nt
COc1ccc2[nH]c(=O)c(CN(C)C(=O)COc3ccccc3)cc2c1,?,i,i,?,i
Cc1ccc(NC(=O)c2cnn(-c3ccccc3)c2NC(=O)c2ccco2)cc1,?,i,i,13µM,i
COc1ccc2oc(=O)c(C(=O)NCc3ccccc3)cc2c1,i,nt,i,?,i
O=C(Nn1cnnc1)c1ccc([N+](=O)[O-])cc1Cl,i,nt,nt,i,nt
Cc1ccc(NC(=O)COC(=O)c2ccc3c(c2)NC(=O)C2CCCN32)cc1 (stereo not drawn),?,i,i,16µM,i
O=C(O)c1ccc(CSc2nc3ccccc3c(=O)n2-c2ccccc2)cc1,i,nt,i,i,i
Cc1cccc(NC(=S)Nc2cccc(C)n2)n1,5.2µM,i,6.3µM,?,?
CCOC(=O)c1c(-c2ccccc2)nc2c(C)cccn12,16µM,i,i,15µM,i
CCCOc1ccc(N2C(=O)CC(N3CCC(c4nncn4CC)CC3)C2=O)cc1 (stereo not drawn),i,i,i,i,i
COC(=O)C1=C(C)N(Cc2ccccc2)C(=O)N[C@H]1c1cccc(C(F)(F)F)c1,?,i[21 µM],i,?,i
COC(=O)c1c(NC(=O)c2ccccc2)sc(C(=O)c2ccccc2)c1C,14.6µM,i,?,16.4µM,?
COc1ccccc1C(=Cc1ccc([N+](=O)[O-])cc1)C(=O)O,i,nt,nt,i,nt
CCOc1ccccc1/C=C/c1nc2ccccc2[nH]c1=O,?,i,i,?,?
COc1ccc(OC)c(N=Nc2c(O)c3ccccc3[nH]c2=O)c1,18.4µM,nt,nt,14.6µM,nt
COc1ccc(CCNC(=O)c2ccc3c(c2)CCN3S(C)(=O)=O)cc1OC,?,i,nt,i,nt
O=C(NCc1ccncc1)[C@@H]1CCCN1C(=O)[C@@H]1CCCN1C(=O)c1c(F)cccc1F,i,nt,nt,i,nt
CCC1(C)Cc2c(sc3c2c(=O)n(C)c2nnc(SCc4ccccc4)n32)CO1 (stereo not drawn),?,i,i,18.4µM,?
Cc1ccccc1NC(=O)c1ccc(Cl)c(S(=O)(=O)N2CCCCCC2)c1,16.4µM,i[12.3 µM],nt,?,nt
Fc1ccc(CN2CCN(c3ncnc4scc(-c5ccc(F)cc5)c34)CC2)cc1,23µM,nt,i,16µM,i
COc1ccc(NC(=O)C2Cc3c(-c4ccc5c(c4)OCO5)ccnc3O2)cc1OC (stereo not drawn),8.2µM,nt,nt,9.2µM,nt
C=CC[C@H](CC(=O)N(CCO)Cc1ccccc1)C(=O)NCCOC(=O)[C@@H](CC=C)CC(=O)OC(C)(C)C,?,i,nt,23.1µM,nt
O=C(Nc1ccc(NC(=O)C2CC2)nc1)c1ccccc1F,i,i,i,i,i
CCOc1ccc(S(=O)(=O)n2c([N+](=O)[O-])cnc2C)c(C)c1C,i,i,i,i,i
COc1ccc(Cn2c(SCC(=O)Nc3ccc(OC)cc3)nc3ccccc32)cc1,?,i,nt,26µM,nt
SMILES,DT40 TDP1 no CPT,TDP1 block,Gal4-VP16 FLuc,DT40 TDP1 CPT,RORg inh
O=C(Nc1ccc(S(=O)(=O)Nc2ccccc2)cc1)N1CCCC1,i,i,nt,i,nt
Cc1ccccc1/C=N/NC(=O)c1sccc1C,?,i,i,?,i
COCCNC(=O)CN1C(=O)NC2(CCOc3ccccc32)C1=O (stereo not drawn),i,i,i,i,i
O=C(Oc1c(CN2CCOCC2)cc(Cl)c2cccnc12)c1ccccc1Br,4.6µM,i,4µM,4.6µM,6.3µM
CCOC(=O)N1CCN(C(=O)C(NC(=O)c2ccc(CC)cc2)C(C)C)CC1 (stereo not drawn),5.8µM,i,i,8.2µM,?
O=C(CSc1n[nH]c(-c2ccncc2)n1)Nc1ccccc1C(F)(F)F,10µM,nt,i,18µM,i
Cn1cc(Br)c(C(=O)Nc2sc3c(c2C(N)=O)CCCC3)n1,16µM,nt,i,?,i
CC(C)(C)C1CCc2c(sc(NC(=O)CSc3ncn[nH]3)c2C#N)C1 (stereo not drawn),?,i,11µM,?,?
c1ccc(-c2noc(-c3cccc4ccccc34)n2)nc1,i,i,10µM,i,?
CCOC(=O)c1ccc(NC(=O)C2CC2)cc1,6.5µM,i,i,8.2µM,i[10 µM]
c1csc(-c2nc3ccccn3c2Nc2ccc3c(c2)OCCO3)c1,?,i,nt,?,nt
O=C(Cn1nc(-c2nn(CC(=O)c3ccccc3)c3[n+]2CCCCC3)[n+]2c1CCCCC2)c1ccccc1,i,i,i,i,i
O=S(=O)(NCC1CCCO1)c1ccc(-c2ccc(S(=O)(=O)NCC3CCCO3)cc2)cc1 (stereo not drawn),1.8µM,i,5.6µM,0.65µM,4.5µM
Cn1c(=O)c2ncn(CC(=O)Nc3cccc(-c4nc5ccccc5s4)c3)c2n(C)c1=O,15µM,i,i,15µM,i
CCOC(=O)C1=C(C)NC(C)=C(C(=O)OCC)C1C(=O)OCC(=O)NCCc1ccccc1,26µM,i,nt,?,nt
c1ccc(Nc2ncncc2-c2ccoc2)cc1,i,nt,i,?,i
O=C(O)/C=C/c1cn(-c2ccccc2)nc1-c1ccc(-c2ccc([N+](=O)[O-])cc2)o1,?,i,i,i,i
Cc1ccc2cc(C#N)c(N3CCCN(C(=O)c4cnccn4)CC3)nc2c1,?,nt,i,?,i
CN(C)c1ccc(CNC(=O)C2CCN(Cc3cc4ccccc4n3Cc3ccccc3)CC2)cc1,13µM,i,nt,16µM,nt
CCCc1nc2ccccc2c(=O)n1NC(=O)c1c(O)c2ccccc2n(C)c1=O,?,i,i,?,i
Cc1cc(C)c(NC(=O)C(C)n2nnc3sc(-c4ccccc4)cc3c2=O)c(C)c1 (stereo not drawn),i,i,nt,?,nt
Cc1ccc(-c2nnc(OCCN3CCOCC3)c3ccccc23)cc1,?,i,i,?,i
CCN(c1ccccc1)S(=O)(=O)c1cc(C(=O)OC(C)C(=O)Nc2ccc3c(c2)OCCO3)ccc1C (stereo not drawn),16µM,nt,i,?,i
COc1cc2ncnc(NCc3ccc(C)o3)c2cc1OC,20.6µM,i,i[10 µM],?,i
COc1ccc(-c2nc(NC3=NCCCCC3)sc2C)cc1,?,i,i,?,10µM
CCN(C(=O)C(NS(=O)(=O)c1ccc(Br)s1)c1ccccc1)c1ccc(C)c(C)c1 (stereo not drawn),?,i,nt,?,nt
Cc1ccc(C)c(N2CCN(C(=O)c3cnn(C(C)(C)C)c3C3CCN(C(=O)OC(C)(C)C)CC3)CC2)c1,?,i,nt,18.4µM,nt

# Screening data from PubChem BioAssay.
